Assay outcomes: PubChem, National Center for Advancing Translational Sciences (NCATS)
AmpC no deterg: qHTS Inhibitors of AmpC Beta-Lactamase (assay without detergent); 330,000 tested, 0.52% active; Potency, µM (doses to about 57.1 µM), without a hit: at the top dose activity change, negative = inhibition, usual class: inhibitors; AmpC nitrocefin hydrolysis, absorbance 480 nm, 0.0001% Triton;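 further: plate controls were no compound for no effect and no enzyme for full effect; nearly all actives have a fitted effect of over 20% in size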
Target sequence (P00811 whole entry, looked up): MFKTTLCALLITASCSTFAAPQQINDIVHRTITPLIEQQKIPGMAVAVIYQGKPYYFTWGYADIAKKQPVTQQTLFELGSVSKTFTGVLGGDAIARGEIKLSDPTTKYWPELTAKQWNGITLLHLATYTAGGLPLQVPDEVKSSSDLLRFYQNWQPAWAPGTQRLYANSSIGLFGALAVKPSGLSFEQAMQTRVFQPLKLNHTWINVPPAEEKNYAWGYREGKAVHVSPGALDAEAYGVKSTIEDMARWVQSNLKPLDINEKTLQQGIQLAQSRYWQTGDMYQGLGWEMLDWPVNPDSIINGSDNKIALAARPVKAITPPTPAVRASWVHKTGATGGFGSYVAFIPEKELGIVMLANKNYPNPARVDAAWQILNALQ
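AmpC (5.3 nM in the dispensed reagent) in 20 mM phosphate pH 7.0 with 0.01% (detergent screen) or 0.0001% Triton X-100 was preincubated with compounds for 15 min at room temperature. Nitrocefin was then added from an 800 uM solution, and hydrolysis was followed at 480 nm.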
AMA1 RON2 block: qHTS for Inhibitors of AMA1-RON; Towards Development of Antimalarial Drug Lead: Primary Screen; 360,000 tested, 0.2% active; Potency, µM (top dose mostly 58.2 µM), without a hit: top-dose activity change, negative = inhibition, actives largely listed as inhibitors; AlphaScreen AMA1-biotinylated RON2 peptide binding; Plasmodium falciparum AMA1 (3D7) - RON2 peptide interaction; AID 720542, 2013;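 further: 0% = vehicle wells and -100% = peptide control; nearly all actives have a fitted effect of over 45% in size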
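AMA1 (3D7) with his tag at 25 nM final met compounds first, then biotinylated RON2 peptide at 25 nM; detection used donor plus acceptor beads, 10 µg/mL apiece, read by AlphaScreen after 30 min at room temperature.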
LASV entry inh: qHTS for Inhibitors of binding or entry into cells for Lassa Virus. Lassa virus pseudotype entry inhibition, cell reporter. Potency, µM (top dose mostly 37.9 µM), for the others: at the highest dose activity change, negative = inhibition, hits mostly inhibitors. 300,000 tested, 1.2% active. AID 540256, 2011; calls by dose curve; tested in HEK293 cells; further: nearly all actives have a fitted effect of over 50% in size
AmpC detergent: qHTS Inhibitors of AmpC Beta-Lactamase (assay with detergent); 370,000 tested, 0.041% active; Potency, µM (highest dose often 114 µM), without a hit: at the top dose activity change, negative = inhibition, usual class: inhibitors; AmpC hydrolysis of nitrocefin, absorbance 480 nm, 0.01% Triton; AID 485294, 2010; P00811;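 further: 0% = no-compound wells and -100% = no-enzyme wells; nearly all actives have a fitted effect of over 25% in size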
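AmpC (5.3 nM in the dispensed reagent) in 20 mM phosphate pH 7.0 with 0.01% (detergent screen) or 0.0001% Triton X-100 was preincubated with compounds for 15 min at room temperature. Nitrocefin was then added from an 800 uM solution, and hydrolysis was followed at 480 nm.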
Marburg entry inh: qHTS for inhibitors of binding or entry into cells for Marburg Virus | Marburg virus pseudotyped entry inhibition, cell reporter | Potency, µM (highest dose often 37.8 µM), without a hit: at the highest dose activity change, negative = inhibition, most hits filed as inhibitors | 300,000 tested, 1.8% active | AID 540276, 2011; calls by dose curve; tested in HEK293 cells
Numbers without * were called inactive; [ ] = remark or other dose. A selection: hits, their analogues and other compounds. The true share with any hit is near 2.3%. Unless noted, the call rests on the fitted dose curve; in most records, active means well fitted curve in the direction sought with a large enough effect; inconclusive means small, poorly fitted or top-dose-only effect, or another doubt; inactive means no such curve, though single readings can be large; an effect the other way counts as inactive or inconclusive. Unless noted, on the % scale 0 is the no-effect control and ±100 the full control effect; potency means the concentration at half of the fitted maximal effect.

For O=C(NCC1CCCCC1)c1cc2ccccc2cc1O the results were AmpC no deterg 14.1µM*, AMA1 RON2 block 28.4%, LASV entry inh inconclusive, AmpC detergent 2.1% and Marburg entry inh inconclusive.
`CC(C)CN(C)c1nc(N)c(C(=O)N=C(N)N)nc1Cl` gave Marburg entry inh 7.08µM*.
Screening C=CCOC(=O)C1=C(C)N(CC)C(=O)NC1c1ccccc1 (configuration not stated) returned Marburg entry inh -4.6%[14.2 µM].
For CCC1CCCCN1C(=O)CCS(=O)(=O)c1cc2c(cc1C)NC(=O)CO2 (configuration not stated) the results were LASV entry inh 10.5%[46.1 µM] and AmpC detergent 9.4%.
Screening COc1ccc(-c2nc(CN3CCN(Cc4ccccc4)CC3)c(C)o2)cc1 returned AmpC no deterg 74.8%, AMA1 RON2 block -8.0% and AmpC detergent -9.5%.
C[C@@H]1CCc2cc(F)cc3c(O)c(C(=O)NC[C@H]4CCCO4)c(=O)n1c23 was read as Marburg entry inh -22.0%[46.1 µM].
Screening COc1ccc(-n2c(C)cc(/C=N/Nc3nc(N4CCOCC4)nc(N4CCOCC4)n3)c2C)cc1 returned AmpC no deterg 197.7%, AMA1 RON2 block 7.6%, LASV entry inh inconclusive, AmpC detergent -3.9% and Marburg entry inh 7.31µM*.
For O=C1[C@H]2[C@@H]3[C@@H](O)[C@H](O)CC(=NOCc4ccccc4)[C@H]3CC[C@H]2C(=O)N1C[C@@H]1CCCO1 the results were Marburg entry inh -6.8%[14.2 µM].
Cc1ccc(C)c(NC(=O)CSc2sc3c(O)cc(=O)[nH]c3c2C#N)c1 was read as AmpC no deterg -38.6%, AMA1 RON2 block 2.0%, LASV entry inh 17.3%, AmpC detergent -0.4% and Marburg entry inh 0.2%[46.1 µM].
Screening CN1CCCC1C(O)(c1ccccc1)c1ccccc1 (configuration not stated) returned AMA1 RON2 block 2.3%, LASV entry inh 28.5%[14.3 µM] and Marburg entry inh -24.4%.
For O=c1cc(-c2ccc(C3CCCCC3)cc2)[nH][nH]1 the results were AmpC no deterg 14.1µM*, AMA1 RON2 block 43.3%, LASV entry inh 23.5%, AmpC detergent -5.9% and Marburg entry inh 2.7%[46.1 µM].
`COc1cc(C(CCN2CCCC(C)C2)c2c(OC)cc(OC)c3c2OC(=O)CC3c2ccc(N(C)C)cc2)cc(OC)c1OC` (configuration not stated) gave AmpC no deterg 217.1%, AMA1 RON2 block 20µM* and AmpC detergent 5.3%.
For COc1cc(OC)c2c(c1C(CCN1CCOCC1)c1ccc(N(C)C)cc1)OC(=O)CC2c1ccc(N(C)C)cc1 (configuration not stated) the results were AmpC no deterg 193.2%, AMA1 RON2 block 14.1µM* and AmpC detergent -2.3%.
COc1ccc(S(=O)(=O)c2cn(C)c3cc(N4CCOCC4)c(F)cc3c2=O)cc1 was read as LASV entry inh -3.8%[46.1 µM] and AmpC detergent 17.7%.
Screening CCOc1ccc(/C=N/n2c(SC)nnc(C(C)(C)C)c2=O)cc1 returned AmpC no deterg -2.2%, AMA1 RON2 block 2.8%, LASV entry inh 10µM*, AmpC detergent 0.8% and Marburg entry inh -3.1%.
CCNC(=S)N/N=C/c1cccc(OCc2c(F)cccc2Cl)c1 was read as AmpC no deterg -54.8%, AMA1 RON2 block 21.9%, LASV entry inh 9.2µM*, AmpC detergent inconclusive and Marburg entry inh inconclusive.
`COc1cc(/C=N/NC(=O)c2ccc3nc[nH]c3c2)cc(OC)c1OC` gave AmpC no deterg -28.0%, AMA1 RON2 block 15.8%, LASV entry inh -0.9%, AmpC detergent -0.6% and Marburg entry inh 5.3%[46.1 µM].
`N.N.O=C(O)C1(C(=O)O)CCC1.[Pt+2]` gave LASV entry inh -0.5% and Marburg entry inh -5.4%.
Cc1cc(C(=O)Nc2cccc(S(=O)(=O)N3CCCC3)c2)c2ccccc2n1 was read as AmpC no deterg 57.7%, AMA1 RON2 block -2.8% and AmpC detergent 4.9%.
`C[C@@H]1CC[C@H]2C(=O)O[C@@H](Cc3ccccc3)CN2[C@@H]1c1ccc(Br)cc1` gave Marburg entry inh 7.1%[14.2 µM].
Cc1cc(C(=O)COC(=O)Cc2n[nH]c(=O)c3ccccc23)c(C)n1-c1cccc(C(F)(F)F)c1 was read as AmpC no deterg 1.0%, AMA1 RON2 block -2.1%, LASV entry inh inconclusive, AmpC detergent inconclusive and Marburg entry inh 11.2µM*.
`CCOC(=O)N1CCN(C(=O)CN(Cc2ccc(Cl)cc2)S(=O)(=O)c2ccc(C)cc2)CC1` gave AmpC no deterg 131.3%, AMA1 RON2 block 0.4%, LASV entry inh 8.2µM*, AmpC detergent 3.9% and Marburg entry inh -22.6%.
CN(c1ccccc1)S(=O)(=O)c1cccc(NC(=O)c2cc(=O)c3ccccc3o2)c1 was read as AmpC no deterg -41.7%, AMA1 RON2 block -21.2%, LASV entry inh inconclusive, AmpC detergent 8.5% and Marburg entry inh 12.6µM*.
`Cc1ccc(C)c(N2CCN(S(=O)(=O)c3ccc(F)c(C(=O)Nc4ccc(Cl)cc4Cl)c3)CC2)c1` gave LASV entry inh inconclusive and AmpC detergent 5.3%.
`O=C(N/N=C1\C[C@@H](O)[C@@H](O)[C@@H]2[C@@H]3C(=O)N(c4cccc(Oc5ccccc5)c4)C(=O)[C@@H]3CC[C@H]12)OCc1ccccc1` gave Marburg entry inh 4.0%[14.2 µM].
For O=C1c2ccccc2NC(c2ccc3c(c2)OCCO3)N1c1ccc2c(c1)OCCO2 (configuration not stated) the results were AmpC no deterg -10.0%, AMA1 RON2 block -11.4%, LASV entry inh inconclusive, AmpC detergent -13.6% and Marburg entry inh 8.91µM*.
Screening Cc1ccc(-c2cc(C(=O)N(C)Cc3cnn(C)c3C)c3cc(Br)ccc3n2)cc1 returned AmpC no deterg 215.1%, AMA1 RON2 block -1.4%, LASV entry inh inconclusive, AmpC detergent inconclusive and Marburg entry inh 8.91µM*.
For CCCCCCCCCCOC(=O)Cn1c(COc2ccccc2OC)[n+](C)c2ccccc21 the results were AmpC no deterg 248.9%, AMA1 RON2 block 0.6%, LASV entry inh inconclusive, AmpC detergent 0.9% and Marburg entry inh 2.51µM*.
Screening COc1ccccc1CNc1cc(-c2ccccc2)nc2nncn12 returned LASV entry inh -5.2%[46.1 µM], AmpC detergent 1.9% and Marburg entry inh inconclusive.
Screening CCOC(=O)c1ccc(N2C(=O)c3n[nH]c(-c4ccco4)c3C2c2ccc(O)c(OCC)c2)cc1 (configuration not stated) returned LASV entry inh inconclusive, AmpC detergent 3.3% and Marburg entry inh 7.94µM*.
